About 83,000 compounds went through this panel and 20% of them were active in at least one assay; those are over-represented in the sample as a whole.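 Plates (96-well) were seeded with cells, treated with compound at one concentration, and incubated for 48 hours before percent growth was determined.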 Values without a mark were called inactive. Active and inactive are the calls of the source.
Each compound was assayed on NCI/ADR-RES ovarian (assay: NCI-60 one-dose screen, 48 h (100 = growth as untreated, 0 = no growth, -100 = all killed)). Settings: 10 µM unless noted.
Description: Growth inhibition of the NCI/ADR-RES human […] tumor cell line is measured as a screen for anti-cancer activity. Cells are grown in 96 well plates and exposed to the test compound for 48 hours. Compounds are tested at a single concentration, which is 10^-5 M for most compounds. The reported endpoint is percent growth (GI% or GIPRCNT), where numbers from 0 - 100% represent growth inhibition, and numbers from -100% - 0 represent cell death. For example, a value of 40 represents 60% growth inhibition. A value of 0 means no net growth occurred over the course of the experiment. A value of -40 indicates 40% of cells at the beginning of the experiment died by the end of the experiment. A value of -100 means all cells are dead at the end of the experiment.
NCI-60 Human Tumor Cell Lines Screen was performed using the standard one-dose NCI protocol, which is described in more detail at https://dtp.cancer.gov/discovery_development/nci-60/default.htm.
Compounds with GIPRCNT values below 10 were considered active. Activity score was based on GIPRCNT using the following formula: […]
Score is 0 for GIPRCNT values of 100 or above, 50 for GIPRCNT values of 0, and 100 for GIPRCNT values of -100.
`O=C(Nc1cccc(-c2nc(-c3ccc(NC(=O)c4cccnc4)cc3Cl)no2)c1)Nc1ccc(NC(=O)C2CC2)c(C(F)(F)F)c1` was tested, and the growth was 64.1%. Compound `Cc1ccc(/C=C/c2nn3c(-c4ccco4)nnc3s2)cc1` has a growth of 104%. `O=C1CSC(=O)N1Cc1cc2ccccc2nc1Cl` showed a growth of 105%. `O=C1Nc2ccc(Br)cc2/C1=N\c1nnc(-c2ccc(Cl)cc2)o1` gave a growth of 36.9%. `CC1(COc2ccc3ncc(C#Cc4cncc(C(=O)Nc5cc(C(C)(C)C)on5)c4)n3n2)COC1` showed a growth of 22.2%. `CN1C(=O)N(C)C2C1NN=c1s/c(=C\c3ccccn3)c(=O)n12` (stereo not given) was tested, and the growth was 96.7%. Compound `COc1ccc(N)cc1C(=O)Nc1cccc(-c2cc(=O)c3c(OC)c(OC)c(OC)cc3o2)c1` has a growth of 60.7%. `C/C(=N\NC(=O)CSc1nc2sc3c(c2c(=O)n1-c1ccccc1)CCC(C)C3)c1ccc(Cl)cc1` (stereo not given) gave a growth of 12.4%. Work on `COc1ccc2c(c1)oc1c3[nH]c4ccccc4c3c3c(c21)C(=O)N(O)C3=O` yielded a growth of 59.6%. `CCCC(=O)NC(c1cccnc1)c1ccc2c(C)ccnc2c1O` (stereo not given) was tested, and the growth was 9.99% (active). `O=C1c2cc(Br)ccc2-n2c1nc1cc(Br)ccc1c2=O` gave a growth of 84.2%. `CCCCCCNC(=O)Oc1ccc(/C(=C(/C)c2ccc(Cl)cc2)c2ccc(OCCN3CCCC3)cc2)cc1` showed a growth of 50.4%. In the case of `COc1cc(/C=C2\SC(=O)NC2=O)ccc1OCC(=O)Nc1ccc(C(=O)/C=C/c2cc3ccccc3nc2Cl)cc1`, the growth is reported as 97.9%. `Oc1ccc(CSc2nnc(-c3ccc(Br)cc3)n2-c2ccccc2)c2cccnc12` showed a growth of 12.2%. For `CC(=O)NC(C)(C)C(=O)N1CCC[C@H]1C(=O)NC(C)(C)C(=O)N[C@@H](C)C(=O)NC(C)(C)C(=O)N[C@@H](C)C(=O)N[C@@H](CCC(N)=O)C(=O)NC(C)(C)C(=O)N[C@H](C(=O)NC(C)(C)C(=O)NCC(=O)N[C@@H](CC(C)C)C(=O)NC(C)(C)C(=O)N1CCC[C@H]1C(=O)N[C@H](C(=O)NC(C)(C)C(=O)NC(C)(C)C(=O)N[C@@H](CCC(N)=O)C(=O)N[C@@H](CCC(N)=O)C(=O)N[C@H](CO)Cc1ccccc1)C(C)C)C(C)C`, the growth was 99.5% [4.25 µM]. `CC1CCN(S(=O)(=O)c2ncsc2-c2ccccc2)CC1` was tested, and the growth was 90%. With `O=C(CCCCCCN1CC(=O)N2[C@@H](c3cc(F)cc(F)c3)c3[nH]c4ccccc4c3C[C@H]2C1=O)NO` the growth was 91.5%. With `COc1ccc(-c2ccnc3c(C#N)c(Nc4ccccc4)nn23)cc1OC` the growth was 85.5%. With `C=CCn1c(SCC(=O)c2ccc(OC)cc2)nnc1-c1ccc(OC)cc1` the growth was 94.9%. In the case of `CCNC(=O)Oc1ccc(/C(=C(/C)c2ccc(Cl)cc2)c2ccc(OCCN3CCCC3)cc2)cc1`, the growth is reported as 78.7%. With `Nc1nc(N)c2c(n1)NC(c1ccccc1)CC(c1ccc(Nc3nc(NCCO)nc(Nc4ccc(Cl)cc4)n3)cc1)=N2` (stereo not given) the growth was 48.4%. `Oc1ccc(CSc2nnc(-c3ccccc3)n2-c2ccccc2)c2cccnc12` was tested, and the growth was 8.58% (active). Work on `O=C(NCCNc1cc(-c2cn(-c3ccccc3)nc2-c2cccc(O)c2)ccn1)Nc1ccc(Cl)c(C(F)(F)F)c1` yielded a growth of 49.8%. `CCOC(=O)c1ccc(N/C=C/C(=O)c2ccccc2)cc1` was tested, and the growth was 103%. Compound `O=S(=O)(NCCCNc1nccc(-n2cnc3ccccc32)n1)c1ccc(F)cc1` has a growth of 64.3%. With `CN(c1ccc(Cl)cc1)S(=O)(=O)c1ccc(-c2cnc(C3CC3)o2)cc1` the growth was 13.6%. `C=C(C)C(=O)O[C@H]1C[C@@]2(C)OC(=CC2=O)/C(C)=C\[C@H]2OC(=O)C(=C)[C@H]12` showed a growth of 15.7%. `Cc1ccc(NC(=O)c2ccc(CN3CCN(C)CC3)c(C(F)(F)F)c2)cc1Oc1ccc(-c2[nH]nc3ncnc(N)c23)cc1` showed a growth of 52%. `C=CCn1c(SCC(=O)Nc2ccc(OC)cc2)nnc1-c1ccc(Cl)cc1` was tested, and the growth was 83.6%. Compound `O=C(Nc1cccc(Cl)c1)Nc1nc2ccc(-c3cccc4ccccc34)cc2s1` has a growth of 57.5%. Compound `CC(=O)Nc1cccc(-n2cnc3cc(-c4ccc(O)cc4)ccc32)c1` has a growth of 18.5%. In the case of `COc1cccc(/C=C/C(=O)c2ccc(NC(=O)COc3cccc4cccnc34)cc2)c1`, the growth is reported as 90.8%. `NC(=S)N/N=C(/C=C/c1cn(-c2ccccc2)nc1-c1ccc(Cl)cc1)c1cc2ccccc2oc1=O` was tested, and the growth was 25.4%. `CS(=O)c1nccc(-c2c(-c3ccc(F)c(OCc4ccccc4)c3)nc3sccn23)n1` (stereo not given) gave a growth of 102%. `Oc1ccc(CSc2nnc(-c3ccc(Oc4ccccc4)cc3)n2-c2ccccc2)c2cccnc12` was tested, and the growth was 6.26% (active). Compound `COc1cc(CNC(=O)Cc2ccccc2[N+](=O)[O-])ccc1OCC(=O)NO` has a growth of 106%. With `COc1ccc(S(=O)(=O)NCCCNc2nccc(-n3cnc4ccccc43)n2)cc1` the growth was 105%. Work on `Clc1ccc(-c2nc3ccc(/C(=N\N=C\c4ccccc4)c4ccccc4)cc3[nH]2)cc1` yielded a growth of 87.8%. For `O=C(CN1C(=O)CSC1=O)Nc1ccc(C(=O)/C=C/c2cc3ccccc3nc2Cl)cc1`, the growth was 89.5%. With `N#Cc1c(-c2cccs2)cc(-c2cnccn2)nc1SCC(=O)NNC(=S)Nc1ccc(F)cc1` the growth was 106%.

— PubChem BioAssay (NCI)
